Screening results deposited in PubChem BioAssay by NMMLSC.
RGS7-Gao reg: RGS7-Galphao binding modulators, primary screen, biochemical, multiplexed bead flow cytometry; actives lie on both sides; binding response (% of control), % at 10 µM; 220,000 compounds, 0.35% hits; AID 1439, 2008; in the data active = binding response below about 49% or above about 150%; inconclusive = no clear call, values can overlap the other calls; inactive = in between;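 note: fluorescent Galphao held in activated GDP-AlF4 state binding bead-coupled RGS7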
Target sequence (P09471 whole entry, looked up): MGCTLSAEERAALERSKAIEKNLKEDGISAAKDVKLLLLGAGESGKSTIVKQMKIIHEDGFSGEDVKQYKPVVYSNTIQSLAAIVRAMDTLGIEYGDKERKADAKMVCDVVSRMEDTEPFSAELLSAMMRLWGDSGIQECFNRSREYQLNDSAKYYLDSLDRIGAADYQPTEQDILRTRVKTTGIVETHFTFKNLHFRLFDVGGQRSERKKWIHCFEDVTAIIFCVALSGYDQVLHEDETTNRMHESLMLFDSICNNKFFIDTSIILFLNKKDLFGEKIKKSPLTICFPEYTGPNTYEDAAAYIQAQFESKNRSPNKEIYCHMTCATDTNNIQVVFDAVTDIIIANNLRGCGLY
RGS16-Gao: modulators of RGS16 binding to Galphao, primary screen, biochemical, human proteins, multiplexed bead flow cytometry | Regulator of G-protein signaling 16 (Homo sapiens) + Guanine nucleotide-binding protein … | bead-based flow cytometry RGS16-Galphao binding, fluorescence; actives lie on both sides | binding response (% of control), % at 10 µM | 220,000 compounds, 0.38% hits | AID 1441, 2008; call rule not given here;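 note: Galphao activated by GDP with aluminum fluoride before binding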
Target sequence (O15492 whole entry, looked up): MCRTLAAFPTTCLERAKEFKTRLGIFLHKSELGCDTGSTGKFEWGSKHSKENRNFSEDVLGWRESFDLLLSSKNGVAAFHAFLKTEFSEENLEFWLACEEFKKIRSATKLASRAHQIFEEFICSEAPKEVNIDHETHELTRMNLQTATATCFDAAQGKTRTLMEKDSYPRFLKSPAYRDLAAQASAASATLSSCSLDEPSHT
Target sequence (P09471 whole entry, looked up): as the sequence (P09471 whole entry, looked up) above
Avidin fluor: green autofluorescence of compounds with avidin beads – biophysical, 488/530 nm, flow cytometry, artefact control, profiling panel; AID 1775, 2009; fluorescence (KMESF) at 10 µM; compound fluorescence 488/530 nm; active compounds read high; 220,000 compounds, 0.38% hits; in the data active = fluorescence above about 47
GSH bead fluor: compound fluorescence on glutathione beads, profiling panel, artefact control, biophysical, 488/530 nm, flow cytometry; GSH beads flow cytometry, compound fluorescence 488/530 nm; active compounds read high; fluorescence (KMESF) at 10 µM; 190,000 compounds, 0.25% hits; in the data active = fluorescence above about 89;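 note: glutathione beads carrying GST-tagged Bcl family fusion proteins plus one bare bead set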
RGS4-Gao reg: modulators of RGS4 binding to Galphao, primary screen, biochemical, multiplexed bead flow cytometry. Guanine nucleotide-binding protein G(o) subunit alpha (Homo sapiens), P09471. actives lie on both sides. binding response (% of control), % at 10 µM. 220,000 compounds, 0.33% hits; in the data active = binding response below about 49% or above about 150%; inactive = in between;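 note: fluorescent Galphao activated with aluminum fluoride binding bead-coupled RGS4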
RGS8-Gao reg: RGS8-Galphao binding modulators, primary screen, biochemical, multiplexed bead flow cytometry; Guanine nucleotide-binding protein G(o) subunit alpha (Homo sapiens), P09471; actives lie on both sides; response (percent of control binding), % at 10 µM; 220,000 compounds, 0.34% hits; AID 1423, 2008; in the data active = response below about 60% or above about 140%; inactive = in between;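 note: Galphao activated as the GDP aluminium fluoride complex binding bead-coupled RGS8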
Large screens that a line does not name were inactive. A selection: hits, their analogues and other compounds. The true share with any hit is near 1.2%.

O=C(NC(c1ccccc1)c1ccccc1)c1ccc(S(=O)(=O)C(F)F)cc1	Avidin fluor 58
CCCCCc1nc2c(c(=O)c3ccccc3n2C)c(=O)n1Cc1ccc(OC)cc1	RGS7-Gao reg inconclusive (no result: GSH bead fluor)
S=C1N(c2ccccc2)C(c2ccccc2)N2CCCN12 (stereo not drawn)	none
COc1ccc(C(=O)OCCN2CCOCC2)cc1	GSH bead fluor 96
c1ccc2sc(Cc3nnc4n3CCCCC4)nc2c1	Avidin fluor 88
O=C(CN1CCOCC1)n1c2ccccc2c2ccccc21	GSH bead fluor 256
CCOc1ccc2[nH]c(=O)c(C(c3nnnn3C3CCCCC3)N3CCN(CC)CC3)cc2c1 (stereo not drawn)	Avidin fluor 76
COc1ccc(-c2cc3ccccc3oc2=O)cc1NC(=O)c1ccc(Br)o1	Avidin fluor 47
COc1ccc(C2=NOC(CNC(=S)N3CCOCC3)C2)cc1 (stereo not drawn)	RGS7-Gao reg inconclusive (no result: GSH bead fluor)
CN(C)N1C(N)=C(C#N)C(c2cccs2)C2=C1CC(C)(C)CC2=O (stereo not drawn)	none
O=C(COC(=O)CCNS(=O)(=O)c1cccc(C(F)(F)F)c1)NC(=O)NC1CCCCC1	none
CCCCN(C)CCNC(=O)c1ccc(Cn2c(=S)[nH]c3ccc(Br)cc3c2=O)cc1	none
N#Cc1c(Cl)cccc1N1CCC(C(N)=O)CC1	RGS7-Gao reg inconclusive (no result: GSH bead fluor)
N#CC1=C(N)Oc2n[nH]c(-c3cccs3)c2C1c1cccs1 (stereo not drawn)	Avidin fluor 48
CN(C(=O)c1cc2nc(-c3ccco3)cc(C(F)(F)F)n2n1)C1CCCCC1	RGS7-Gao reg 35, RGS4-Gao reg 39, RGS8-Gao reg 47
CC(=O)Nc1ccc(C(=O)Nc2nc(-c3cccnc3)cs2)cc1	RGS7-Gao reg inconclusive, Avidin fluor 63
O=C(Nc1c(C(=O)Nc2ccccc2)cnn1-c1ccccc1)c1ccco1	none
O=C(NCCCn1ccnc1)c1cc(S(=O)(=O)N2CCOCC2)c(Cl)cc1Cl	GSH bead fluor 249
COc1ccc(N(CC(=O)NC2CCCCC2)C(=O)CCCC(=O)Nc2ccccn2)c(OC)c1	Avidin fluor 84
Cc1nc2ccccc2nc(C)c1=NO	none
Fc1ccc(NC(=S)N2CCN(c3ncccn3)CC2)cc1	RGS7-Gao reg inconclusive
COc1ccc(NC(=O)C2CCC(CNS(=O)(=O)c3cccs3)CC2)cc1 (stereo not drawn)	none
N/C(=N\OC(=O)c1cccs1)c1ccccc1	Avidin fluor 51
S=C1NC(c2ccccc2)N2C(=S)NC(c3ccccc3)N12 (stereo not drawn)	none
CCS(=O)(=O)Nc1ccccc1C(N)=O	RGS7-Gao reg inconclusive
COc1ccc(-n2c(=O)c3ccccc3n(Cc3ccc(F)cc3)c2=O)cc1OC	Avidin fluor 104
N#CC(=NCc1cccnc1)C1=C(O)c2ccccc2C1=O	RGS7-Gao reg inconclusive (no result: GSH bead fluor)
CSc1nc2ccc(S(=O)(=O)N3CCCCC3)cc2s1	Avidin fluor 50
Cc1ccc(S(=O)(=O)N(C)Cc2nc(-c3ccncc3)no2)cc1	Avidin fluor 50
O=C(O)C1C2CCC(C2)C1C(=O)NCc1ccco1 (stereo not drawn)	none
COc1cccc(OCC(=O)NNC(=S)Nc2ccc(Cl)cc2Cl)c1	none
COc1ccc(OCCSc2nnc(-c3ccccc3)n2N)cc1	Avidin fluor 63
CCCCOCC(O)Cn1c(C)nc2ccccc21 (stereo not drawn)	GSH bead fluor 261
Cc1ccc(C)c(C(=O)COc2ccc(C)nc2[N+](=O)[O-])c1	GSH bead fluor 256
O=c1c(Cl)c(NCc2ccccc2Cl)cnn1C12CC3CC(CC(C3)C1)C2	none
O=C1c2ccccc2C(=O)N1CC1CCCO1 (stereo not drawn)	none
c1ccc2[nH]c(CSc3ncnc4c3oc3ccccc34)nc2c1	none
O=C(CCN1CCCCC1)Nc1ccc(Br)cc1	Avidin fluor 49
COc1cc(/C=C/C(=O)OCC(=O)NCCC2=CCCCC2)ccc1O	RGS7-Gao reg inconclusive
CNC(=S)N1CCN(c2ccc(Cl)c(Cl)c2)CC1	none
Cc1cc(SCC(=O)NN)c2cc(Br)ccc2n1	RGS7-Gao reg inconclusive (no result: GSH bead fluor)
Cc1ccc(NC(=O)Nc2ccc(F)cc2)cc1Cl	none
N#Cc1c(-c2ccccc2)ccn(Cc2ccc(Cl)cc2)c1=O	Avidin fluor 49
CCCCN(CCCC)CCCNC(=O)c1ccc2nc(-c3ccccc3NC(C)=O)c(=O)[nH]c2c1	none
O=C(O)c1cc(NCc2ccccc2C(F)(F)F)ccc1N1CCOCC1	Avidin fluor 52
Cc1ccc(NC(=O)CN2C(=O)N/C(=C/c3cccn3-c3ccc(C(=O)O)cc3)C2=O)cc1	RGS7-Gao reg -13, RGS4-Gao reg 26, RGS8-Gao reg 28
Fc1cccc(COc2ccccc2C(=S)N2CCCC2)c1	none
Cc1nc(N2CCN(c3ccccc3)CC2)[nH]c(=O)c1Cc1cccc2ccccc12	Avidin fluor 197
COC(=O)c1ccc(-c2ccc(C(=O)N3CCCN(C)CC3)cc2)cc1	GSH bead fluor 256
Cc1sc2ncn(CC(=O)NCCCC(=O)N3CCN(c4ncccn4)CC3)c(=O)c2c1C	Avidin fluor 52
Nc1nc(Nc2ccccc2F)nc(N2CCOCC2)c1[N+](=O)[O-]	RGS7-Gao reg inconclusive (no result: GSH bead fluor)
Cc1sc2ncn(CC(=O)NCCCC(=O)N3CCN(c4ccccn4)CC3)c(=O)c2c1C	none
O=C1c2ccccc2C(=O)c2cc(NC(=O)C3CC3)ccc21	none
O=S(=O)(Cc1ccc(Cl)cc1)Nc1ccc2c(c1)OCO2	Avidin fluor 48
Cc1cc(C)n(CC(O)CN(c2ccccc2)S(=O)(=O)c2ccccc2)n1 (stereo not drawn)	Avidin fluor 67
CCc1cccc(C)c1NC(=O)C1CCCO1 (stereo not drawn)	GSH bead fluor 251
CCN(CC)c1ccc(/C=c2\sc3nnc(-c4ccccc4Cl)n3c2=O)cc1	GSH bead fluor 104
C=CC[N+]1(CC(=O)NCc2ccc(NC(C)=O)cc2)CCOCC1	RGS7-Gao reg inconclusive (no result: GSH bead fluor)
C=CCNc1nc(Nc2ccc(OC)cc2OC)nc(OCC)n1	Avidin fluor 75
